Data published in PubChem BioAssay.
The source made the active and inactive calls.

How the values were obtained:
[1] = E. coli DRC41 culture turbidity changes, primary screen, E. coli filamentation inducer project, strain DRC41, OD650, 48 h (AID 1152);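 note: E. coli MC1000 strain DRC41 lacking acrAB efflux pump and sulA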; settings: E. coli DRC41 (acrAB sulA), higher = more signal, called active from +8 up or from −8 down
[2] = small-molecule binders of probe aLefty1, primary screen, biochemical, small-molecule microarray, 635/667 nm fluorescence (AID 1153); settings: higher = more signal;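 note: score merges spot fluorescence with signal-to-noise ratio from the scanned slide images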
[3] = PSAC antagonists in infected red cells, primary screen, cell-based, P. falciparum Indochina, OD700, 1 h (AID 1154); settings: P. falciparum Indochina infected RBC osmotic lysis, higher = more signal, called active from +8 up or from −8 down
[4] = PSAC antagonists in infected red cells, primary screen, cell-based, P. falciparum Indochina, OD700, 2 h (AID 1155);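 note: lysis reports solute entry through the parasite surface anion channel PSAC; channel blockers reduce lysis of infected cells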; settings: P. falciparum Indochina infected erythrocytes, osmotic lysis OD700; higher = more signal, called active from +8 up or from −8 down
[5] = osmotic lysis modulators in infected erythrocytes, primary screen, PSAC antagonist project, cell-based, P. falciparum Indochina, OD700, 3 h (AID 1156); settings: higher = more signal, called active from +8 up or from −8 down
[6] = PSAC antagonists in infected red cells, primary screen, cell-based, P. falciparum Indochina, OD700, 18 h (AID 1157); settings: P. falciparum Indochina infected erythrocytes, osmotic lysis OD700, 18 h; higher = more signal, called active from +8 up or from −8 down
[7] = modulators of S6 phosphorylation in cells, primary screen, cell-based, A549, cytoblot, luminescence, serum-stimulated (AID 1158); settings: A549 phospho-S6 cytoblot, 5 h, higher = more signal;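 note: serum-stimulated A549 lung adenocarcinoma cells; signal is phosphorylated S6 detected by cytoblot immunostaining with HRP secondary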
[8] = biological target: NADPH oxidase 2 (Homo sapiens) (UniProt P04839); experiment: NOX2-dependent H2O2 signal modulators, primary screen, NOX inhibitor project, cell-based, HEK293-NOX2, PMA-stimulated, Amplex Red fluorescence (AID 1159); settings: 45 min, higher = more signal, called active from +8 up or from −8 down; note: test concentration not given here
NADPH oxidase 2 (Homo sapiens), sequence (P04839 whole entry, looked up): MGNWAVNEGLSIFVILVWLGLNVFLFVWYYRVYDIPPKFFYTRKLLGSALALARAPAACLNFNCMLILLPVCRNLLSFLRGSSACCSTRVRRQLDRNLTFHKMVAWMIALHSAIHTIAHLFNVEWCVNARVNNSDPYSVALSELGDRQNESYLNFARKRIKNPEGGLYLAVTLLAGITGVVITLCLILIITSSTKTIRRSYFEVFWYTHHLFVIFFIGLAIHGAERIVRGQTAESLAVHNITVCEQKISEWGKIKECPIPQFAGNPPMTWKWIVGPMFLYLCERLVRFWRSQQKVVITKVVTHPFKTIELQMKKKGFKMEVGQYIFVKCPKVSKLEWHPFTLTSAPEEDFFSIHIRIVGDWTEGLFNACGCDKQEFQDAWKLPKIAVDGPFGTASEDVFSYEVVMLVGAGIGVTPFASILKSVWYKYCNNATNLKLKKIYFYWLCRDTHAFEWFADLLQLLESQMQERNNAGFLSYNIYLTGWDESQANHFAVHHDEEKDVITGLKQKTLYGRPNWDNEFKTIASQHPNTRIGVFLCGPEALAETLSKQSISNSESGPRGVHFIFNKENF

[9] = biological target: NADPH oxidase 4 (Homo sapiens) (UniProt Q9NPH5); experiment: NOX4-dependent H2O2 signal modulators, primary screen, NOX inhibitor project, cell-based, HEK293-NOX4, tetracycline-induced, Amplex Red fluorescence (AID 1160); settings: 45 min, higher = more signal, called active from +8 up or from −8 down
NADPH oxidase 4 (Homo sapiens), sequence (Q9NPH5 whole entry, looked up): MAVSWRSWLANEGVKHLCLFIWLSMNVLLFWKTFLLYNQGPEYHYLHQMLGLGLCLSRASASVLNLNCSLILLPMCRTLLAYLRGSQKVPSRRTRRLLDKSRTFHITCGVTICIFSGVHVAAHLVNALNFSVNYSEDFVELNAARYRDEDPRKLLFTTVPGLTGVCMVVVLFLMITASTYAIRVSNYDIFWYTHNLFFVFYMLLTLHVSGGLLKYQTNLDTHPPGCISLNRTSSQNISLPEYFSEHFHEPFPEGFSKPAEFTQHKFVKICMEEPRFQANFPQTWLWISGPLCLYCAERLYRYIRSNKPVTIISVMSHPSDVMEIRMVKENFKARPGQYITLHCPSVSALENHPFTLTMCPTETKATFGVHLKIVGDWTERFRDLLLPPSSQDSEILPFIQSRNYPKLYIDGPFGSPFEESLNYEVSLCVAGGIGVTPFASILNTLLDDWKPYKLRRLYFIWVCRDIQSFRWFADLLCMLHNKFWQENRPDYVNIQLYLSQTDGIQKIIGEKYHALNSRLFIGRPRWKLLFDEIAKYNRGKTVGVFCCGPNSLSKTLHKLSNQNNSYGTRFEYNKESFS

[10] = biological target: NADPH oxidase 5 (Homo sapiens) (UniProt Q96PH1); experiment: NOX5-dependent H2O2 signal modulators, primary screen, NOX inhibitor project, cell-based, HEK293-NOX5, Amplex Red fluorescence (AID 1161); settings: HEK293-NOX5, ionomycin, 45 min, higher = more signal
NADPH oxidase 5 (Homo sapiens), sequence (Q96PH1 whole entry, looked up): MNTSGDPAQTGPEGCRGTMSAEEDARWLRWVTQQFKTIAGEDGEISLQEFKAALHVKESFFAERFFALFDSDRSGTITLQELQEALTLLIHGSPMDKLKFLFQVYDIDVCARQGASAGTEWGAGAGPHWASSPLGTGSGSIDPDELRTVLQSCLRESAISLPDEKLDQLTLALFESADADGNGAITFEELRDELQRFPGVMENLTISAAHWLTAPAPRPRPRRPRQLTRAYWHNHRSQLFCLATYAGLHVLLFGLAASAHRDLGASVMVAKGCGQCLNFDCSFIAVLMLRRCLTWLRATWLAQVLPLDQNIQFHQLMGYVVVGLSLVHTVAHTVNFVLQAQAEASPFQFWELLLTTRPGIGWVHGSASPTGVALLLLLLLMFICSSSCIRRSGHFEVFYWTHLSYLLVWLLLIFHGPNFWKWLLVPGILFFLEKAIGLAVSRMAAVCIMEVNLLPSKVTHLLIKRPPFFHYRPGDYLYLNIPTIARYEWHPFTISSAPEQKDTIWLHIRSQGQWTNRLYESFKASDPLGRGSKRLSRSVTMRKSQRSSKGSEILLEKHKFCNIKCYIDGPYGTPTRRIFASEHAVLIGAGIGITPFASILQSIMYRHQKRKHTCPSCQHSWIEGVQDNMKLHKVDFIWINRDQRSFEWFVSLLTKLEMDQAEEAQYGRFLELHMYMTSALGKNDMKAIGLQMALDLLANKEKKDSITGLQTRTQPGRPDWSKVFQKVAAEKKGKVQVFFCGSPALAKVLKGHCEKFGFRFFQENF

Q: With `C=C[C@H](C)[C@H](OC(=O)Nc1ccc(SC)cc1)c1ccc(OCCO)cc1` as the compound, how does the z-score [1] read?
A: -1.79 (inactive)

Q: And the composite z-score [2]?
A: 0.329

Q: What about the z-score [3] of the same compound?
A: 27.6 (active)

Q: And the z-score [4]?
A: 15.6 (active)

Q: And the z-score [5]?
A: 1.91 (inactive)

Q: And the z-score [6]?
A: 0.184 (inactive)

Q: What about the z-score [7] of the same compound?
A: 1.58

Q: And the z-score [8]?
A: -0.831 (inactive)

Q: What about the z-score [9] of the same compound?
A: -0.356 (inactive)

Q: And the z-score [10]?
A: -0.756

Q: Which results are given for `CC(CO)N1C(=O)[C@]2(C)C3C(=O)OCCC/C=C\[C@H]3OC23C=CCN(c2ccc(Cl)cc2)C(=O)[C@@H]13` (stereo not given in full)?
A: z-score [1]: 0.79 (inactive); composite z-score [2]: -0.062; z-score [3]: 0.423 (inactive); z-score [4]: 0.576 (inactive); z-score [5]: 1.94 (inactive); z-score [6]: 0.5 (inactive); z-score [7]: -0.021; z-score [8]: 1.25 (inactive); z-score [9]: -0.0121 (inactive); z-score [10]: 1.33

Q: Which z-score [1] does the source give for `[N-]=[N+]=NCc1ccccc1[C@@H]1OC(c2ccc(OCCCO)cc2)=N[C@]1(CCS(=O)(=O)c1ccccc1)C(=O)O` here?
A: -0.0791 (inactive)

Q: And the composite z-score [2]?
A: 0.186

Q: What about the z-score [3] of the same compound?
A: 18.8 (active)

Q: And the z-score [4]?
A: 4.31 (inactive)

Q: And the z-score [5]?
A: 0.296 (inactive)

Q: And the z-score [6]?
A: 0.716 (inactive)

Q: What about the z-score [7] of the same compound?
A: -0.0381

Q: What about the z-score [8] of the same compound?
A: 1.19 (inactive)

Q: What about the z-score [9] of the same compound?
A: 1.33 (inactive)

Q: What about the z-score [10] of the same compound?
A: 2.11

Q: What does the source list for `COCCCNC(=O)[C@@]1(Sc2ccc(C)cc2)CC(=O)N(C2Cc3ccccc3C2)[C@@H]1c1ccc(CO)cc1`?
A: z-score [1]: 0.625 (inactive); composite z-score [2]: 0.0653; z-score [3]: 1.86 (inactive); z-score [4]: -0.562 (inactive); z-score [5]: 1.03 (inactive); z-score [6]: -1.78 (inactive); z-score [7]: 2.12; z-score [8]: 0.00261 (inactive); z-score [9]: -0.107 (inactive); z-score [10]: -1.76

Q: Which results are given for `CC(C)N1C(=O)C[C@@](C(=O)O)(c2ccc([N+](=O)[O-])cc2)[C@H]1c1ccc(CO)cc1`?
A: z-score [1]: 1.47 (inactive); composite z-score [2]: 0.188; z-score [3]: 3.45 (inactive); z-score [4]: 0.654 (inactive); z-score [5]: 0.415 (inactive); z-score [6]: 0.159 (inactive); z-score [7]: 0.126; z-score [8]: -2.39 (inactive); z-score [9]: 0.251 (inactive); z-score [10]: 1.02

Q: For `[N-]=[N+]=Nc1ccccc1[C@@H]1OC(c2ccc(OCCCO)cc2)=N[C@]1(Cc1ccccc1)C(=O)N1CCCCC1`, which z-score [1] is on record?
A: 0.227 (inactive)

Q: And the composite z-score [2]?
A: 0.282

Q: And the z-score [3]?
A: 32.6 (active)

Q: What about the z-score [4] of the same compound?
A: 32.7 (active)

Q: And the z-score [5]?
A: 3.01 (inactive)

Q: What about the z-score [6] of the same compound?
A: 4 (inactive)

Q: And the z-score [7]?
A: 0.328

Q: And the z-score [8]?
A: -1.43 (inactive)

Q: And the z-score [9]?
A: -0.743 (inactive)

Q: What about the z-score [10] of the same compound?
A: -1.77

Q: Which z-score [1] does the source give for `C=CCN1Cc2ccccc2[C@@H]2OC(c3ccc(OCCCO)cc3)=N[C@]2(CC=C)C1=O` here?
A: 0.408 (inactive)

Q: What about the composite z-score [2] of the same compound?
A: 1.49

Q: And the z-score [3]?
A: 22.5 (active)

Q: What about the z-score [4] of the same compound?
A: 7.24 (inactive)

Q: And the z-score [5]?
A: 5.55 (inactive)

Q: And the z-score [6]?
A: 1.33 (inactive)

Q: And the z-score [7]?
A: -0.218

Q: And the z-score [8]?
A: -1.98 (inactive)

Q: And the z-score [9]?
A: 0.452 (inactive)

Q: And the z-score [10]?
A: 1.03

Q: With `COc1ccc(CCNC(=O)[C@@]2(Sc3ccc(C)cc3)CC(=O)N(Cc3ccccc3C(F)(F)F)[C@@H]2c2ccc(CO)cc2I)cc1` as the compound, how does the z-score [1] read?
A: 0.729 (inactive)

Q: And the composite z-score [2]?
A: 0.0701

Q: What about the z-score [3] of the same compound?
A: 7.89 (inactive)

Q: And the z-score [4]?
A: 1.43 (inactive)

Q: What about the z-score [5] of the same compound?
A: 0.932 (inactive)

Q: What about the z-score [6] of the same compound?
A: 0.844 (inactive)

Q: What about the z-score [7] of the same compound?
A: -0.513

Q: And the z-score [8]?
A: 0.933 (inactive)

Q: And the z-score [9]?
A: -2.09 (inactive)

Q: And the z-score [10]?
A: 0.713
